A short description of this assay: NCI Yeast Anticancer Drug Screen. Data for the bub3 strain (AID 167). The following applies: S. cerevisiae bub3 mutant strain, active compounds read high. The method, then:
Growth inhibition of yeast strains with defined genetic alterations is measured as a screen for potential anti-cancer activity. Selected strains with alterations in DNA damage repair or cell cycle control were exposed to compounds and growth inhibition was measured relative to vehicle treated controls. The strain used in this assay is bub3

The mark [1] stands for this setting: at 5.0 µM (retest, dose inferred, filed as 0.5).
The mark [2] stands for this setting: at 50.0 µM (retest, dose inferred, filed as 5.0).

The panel holds about 79,000 compounds, 15% with a hit somewhere; the sample as a whole holds those more often. A number with no mark means an inactive call. Calls of active or inactive are those of the source. No stated cut-off is given here; in the data, active means growth inhibition above about 70%; inactive means the rest.

As for `CCCCCCNCCCNc1c2cc(OC)ccc2nc2cccc([N+](=O)[O-])c12`, the growth inhibition (at 1.2 µM) is -6%; the growth inhibition (at 3.7 µM) is -13%; the growth inhibition under setting [1] is -3%; the growth inhibition (at 11.0 µM) was -18%; the growth inhibition (at 33.0 µM) is 34%; the growth inhibition under setting [2] is 96% (active). Besides, the growth inhibition (at 50.0 µM) was 92.7% (active) and the growth inhibition (at 100.0 µM) is 95% (active).

In the case of `COc1ccccc1NC(=O)c1ccc(Cl)cc1`, the growth inhibition (at 1.2 µM) is -5%; the growth inhibition (at 3.7 µM) is -5%; the growth inhibition under setting [1] was -8%; the growth inhibition (at 11.0 µM) was -3%; the growth inhibition (at 33.0 µM) is 5%; the growth inhibition under setting [2] was -10%. Further, the growth inhibition (at 50.0 µM) is 23.9% and the growth inhibition (at 100.0 µM) is 7%.

On to `Cc1ccccc1NC(=O)c1c(C)oc2c1C(=O)c1ccccc1C2=O`, for which the growth inhibition runs as follows: (at 1.2 µM) -57%; (at 3.7 µM) -36%; under setting [1], 17%; (at 11.0 µM) -23%; (at 33.0 µM) 25%; under setting [2], 94% (active). The growth inhibition (at 50.0 µM) was 69.2% and the growth inhibition (at 100.0 µM) was 85% (active).

With `S=C1C(=Nc2ccccc2)N(c2ccccc2)/C(=N\c2ccccn2)N1c1ccccc1`, the growth inhibition was -7% (at 1.2 µM); -13% (at 3.7 µM); 0% under setting [1]; 31% (at 11.0 µM); 99% (active) (at 33.0 µM); 97% (active) under setting [2]. Also, the growth inhibition (at 50.0 µM) was 97.7% (active) and the growth inhibition (at 100.0 µM) is 99% (active).

On to `CN(C)CCNc1ccc2ncn3c4ccc(O)cc4c(=O)c1c23`, for which the growth inhibition was -19% (at 1.2 µM); -12% (at 3.7 µM); 11% under setting [1]; -14% (at 11.0 µM); 3% (at 33.0 µM); 11% under setting [2]. Besides, the growth inhibition by setting is: (at 50.0 µM) -1%; (at 100.0 µM) 7%.

For the origin of these results see PubChem BioAssay (NCI).
